# Experimental data reported in the supplement of paper PMC11219838.
# Unmarked numbers belong to inactive results.
# Test system: Caenorhabditis elegans dauer (daf-2(e1370))
# Assay: proportion of mobile C. elegans dauer larvae relative to DMSO control (fraction of DMSO control); higher = more viable, less nematicidal, active = 0.63 or less; extreme values may be limits of the assay
# Conditions: 60 µM; 5 days; temperature: 20 °C
# Outline: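 Compound was added by pinning to 60 µM final, giving 0.6% v/v DMSO, in 96-well plates containing about 20 C. elegans dauers per well in liquid NGM. These dauers came from synchronized larvae held on MYOB plates with E. coli OP50 for 48 h at 25 °C. Plates were sealed and shaken at 200 rpm at 20 °C for 5 days. Under a dissection microscope, the proportion of mobile worms was scored relative to DMSO wells, and two biological replicates were averaged.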
row,SMILES,proportion of mobile C. elegans dauer larvae
1,COc1nc(-c2ccc(Cl)cc2)ccc1-c1noc(-c2ccncc2)n1,1
2,Fc1ccc(CSc2nnc(-c3ccccn3)o2)cc1,1
3,CCOc1ccc(NC(=O)CSc2nnc(-c3ccccc3Cl)o2)cc1,1
4,COc1ccc(NC(=O)CSc2nnc(-c3ccc(Br)cc3)o2)cc1,1
5,Cn1c(SCc2ccc(Cl)cc2)nnc1-c1ccco1,1
6,Fc1ccc(-c2nc(-c3cccc(C(F)(F)F)c3)no2)cc1,1
7,O=C(Nc1ccccc1-c1nc(-c2ccncc2)no1)c1cccc(Cl)c1,1
8,O=C(NCCc1ccccc1)c1ccccc1-c1nc(-c2ccccc2Cl)no1,1
9,Cc1ccccc1OCc1nc(-c2ccc3c(c2)OCO3)no1,1
10,CCOC(=O)c1ccc(OCc2nc(-c3cccs3)no2)cc1,1
11,COc1nc(C)ccc1-c1noc(-c2ccc(C)cc2)n1,1
12,CC(C)(C)c1ccc(OCc2nc(-c3ccncc3)no2)c(Br)c1,1
13,COc1cccc(-c2noc(-c3ccc(C)cc3)n2)c1,0 (active)
14,Brc1ccc(-c2nnc(-c3cccs3)o2)o1,0.75
15,Cc1cccc(C)c1NC(=O)CSc1nnc(-c2ccncc2)o1,1
16,CCC(=O)Nc1ccccc1-c1nc(-c2ccncc2)no1,1
17,Ic1ccc(CSc2nnc(-c3ccccc3)o2)cc1,1
18,COc1cccc(-c2nc(-c3ccccc3)no2)c1,0.861
19,O=C(CSc1nnc(-c2ccc(Cl)cc2)o1)c1ccccc1,1

row,SMILES,proportion of mobile C. elegans dauer larvae
1,CCOc1ccc(-c2nc(-c3ccccc3C)no2)cc1,1
2,c1ccc(COc2cccc(-c3nc(-c4ccncc4)no3)c2)cc1,1
3,Cc1ccc(-c2nc(-c3cccc(C)c3)no2)cc1,1
4,COc1cccc(-c2noc(COc3ccc(C(C)C)cc3)n2)c1,1
5,Cc1ccccc1OCc1nc(-c2cccc(NC(=O)c3ccco3)c2)no1,1
6,O=C(CSc1nnc(-c2ccc(Cl)cc2Cl)o1)N1CCCCC1,1
7,Brc1ccc(-c2noc(-c3cccs3)n2)o1,0.5 (active)
8,C=CCSc1nnc(-c2ccc(Br)cc2)o1,1
9,COc1nc(C)ccc1-c1noc(-c2ccccc2Cl)n1,1
10,N#Cc1ccc(OCc2nc(-c3ccc(Br)o3)no2)cc1,1
11,Cc1ccc(-c2noc(-c3ccc(Br)o3)n2)s1,1
12,COc1ccc(-c2noc(COc3ccc(Cl)c(C)c3)n2)cc1,1
13,CC(Sc1nnc(-c2cccnc2)o1)C(=O)c1ccccc1 (stereo unspecified),1
14,COc1ccccc1-c1nnc(SCC(=O)Nc2nc(C)cs2)o1,1
15,O=C(CSc1nnc(-c2ccco2)o1)Nc1cccc2ccccc12,1
16,FC(F)(F)c1ccc(-c2noc(-c3ccccc3Cl)n2)cc1,1
17,COc1cccc(-c2noc(COc3ccc(Br)cc3)n2)c1,1
18,COc1ccc(-c2nnc(SCc3csc(N)n3)o2)cc1,1
19,COc1ccc(-c2nc(-c3ccc(Cl)cc3)no2)cc1,1

# Test system: Ditylenchus dipsaci
# Assay: proportion of mobile D. dipsaci (mixed stage) relative to DMSO control (fraction of DMSO control); higher = more viable, less nematicidal, active = 0.86 or less; extreme values may be limits of the assay
# Conditions: 60 µM; 5 days; temperature: 20 °C
# Outline: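 Mobility values are relative to DMSO controls and are averages of two biological replicates. For each well of a 96-well plate, about 20 D. dipsaci worms, grown on pea plants in Gamborg B-5 agar and funnel-extracted into water, were dispensed in distilled water. Plates received pinned compound at 60 µM final with 0.6% v/v DMSO and were sealed and shaken at 200 rpm for 5 days at 20 °C before 2 µL 1 M NaOH was added and mobile worms were scored by microscope.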
row,SMILES,proportion of mobile D. dipsaci
1,COc1nc(-c2ccc(Cl)cc2)ccc1-c1noc(-c2ccncc2)n1,1
2,Fc1ccc(CSc2nnc(-c3ccccn3)o2)cc1,1
3,CCOc1ccc(NC(=O)CSc2nnc(-c3ccccc3Cl)o2)cc1,1
4,COc1ccc(NC(=O)CSc2nnc(-c3ccc(Br)cc3)o2)cc1,1
5,Cn1c(SCc2ccc(Cl)cc2)nnc1-c1ccco1,1
6,Fc1ccc(-c2nc(-c3cccc(C(F)(F)F)c3)no2)cc1,1
7,O=C(Nc1ccccc1-c1nc(-c2ccncc2)no1)c1cccc(Cl)c1,1
8,O=C(NCCc1ccccc1)c1ccccc1-c1nc(-c2ccccc2Cl)no1,1
9,Cc1ccccc1OCc1nc(-c2ccc3c(c2)OCO3)no1,1
10,CCOC(=O)c1ccc(OCc2nc(-c3cccs3)no2)cc1,1
11,COc1nc(C)ccc1-c1noc(-c2ccc(C)cc2)n1,1
12,CC(C)(C)c1ccc(OCc2nc(-c3ccncc3)no2)c(Br)c1,1
13,COc1cccc(-c2noc(-c3ccc(C)cc3)n2)c1,1
14,Brc1ccc(-c2nnc(-c3cccs3)o2)o1,0.362 (active)
15,Cc1cccc(C)c1NC(=O)CSc1nnc(-c2ccncc2)o1,1
16,CCC(=O)Nc1ccccc1-c1nc(-c2ccncc2)no1,1
17,Ic1ccc(CSc2nnc(-c3ccccc3)o2)cc1,1
18,COc1cccc(-c2nc(-c3ccccc3)no2)c1,1
19,O=C(CSc1nnc(-c2ccc(Cl)cc2)o1)c1ccccc1,1

row,SMILES,proportion of mobile D. dipsaci
1,CCOc1ccc(-c2nc(-c3ccccc3C)no2)cc1,1
2,c1ccc(COc2cccc(-c3nc(-c4ccncc4)no3)c2)cc1,1
3,Cc1ccc(-c2nc(-c3cccc(C)c3)no2)cc1,1
4,COc1cccc(-c2noc(COc3ccc(C(C)C)cc3)n2)c1,1
5,Cc1ccccc1OCc1nc(-c2cccc(NC(=O)c3ccco3)c2)no1,1
6,O=C(CSc1nnc(-c2ccc(Cl)cc2Cl)o1)N1CCCCC1,1
7,Brc1ccc(-c2noc(-c3cccs3)n2)o1,1
8,C=CCSc1nnc(-c2ccc(Br)cc2)o1,0.85 (active)
9,COc1nc(C)ccc1-c1noc(-c2ccccc2Cl)n1,1
10,N#Cc1ccc(OCc2nc(-c3ccc(Br)o3)no2)cc1,1
11,Cc1ccc(-c2noc(-c3ccc(Br)o3)n2)s1,1
12,COc1ccc(-c2noc(COc3ccc(Cl)c(C)c3)n2)cc1,1
13,CC(Sc1nnc(-c2cccnc2)o1)C(=O)c1ccccc1 (stereo unspecified),1
14,COc1ccccc1-c1nnc(SCC(=O)Nc2nc(C)cs2)o1,1
15,O=C(CSc1nnc(-c2ccco2)o1)Nc1cccc2ccccc12,1
16,FC(F)(F)c1ccc(-c2noc(-c3ccccc3Cl)n2)cc1,1
17,COc1cccc(-c2noc(COc3ccc(Br)cc3)n2)c1,1
18,COc1ccc(-c2nnc(SCc3csc(N)n3)o2)cc1,1
19,COc1ccc(-c2nc(-c3ccc(Cl)cc3)no2)cc1,1
